# About 83,000 compounds went through this panel and 20% of them were active in at least one assay; those are over-represented in the sample as a whole.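 Growth was measured after 48 h exposure to one concentration of compound in 96-well plates. Values under 10 count as active.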 Values without a mark were called inactive. Calls of active or inactive are those of the source.
# Test system: HL-60(TB) leukemia
# Assay: NCI-60 one-dose screen, 48 h (100 = growth as untreated, 0 = no growth, -100 = all killed)
# Details: 10 µM unless noted
row,SMILES,growth
1,COc1ccc(-c2nc3ccc(-c4nnc(SCc5ccccc5)o4)cc3[nH]2)cc1OC,78.4%
2,O=C1NC(=S)/C(=C/c2cn(-c3ccccc3)nc2-c2ccccc2)S1,21%
3,CCOC(=O)C(Cc1ccccc1)N1C(=O)/C(=C/N2N=C(c3ccc(OC)cc3)CC2c2ccc3ccccc3c2)SC1=S (stereo not given),-18.4% (active)
4,CC1(c2ccccc2)NC(=O)N(CC(=O)Nc2ccc(C(=O)/C=C/C=C/c3ccccc3)cc2)C1=O (stereo not given),36.8%
5,COc1ccc2[nH]c(=O)c(CSc3nccc(-c4ccc(Cl)cc4)n3)cc2c1,29.3%

# Source: PubChem BioAssay (NCI)
